Results from PubChem BioAssay (NCATS).
Results filed as inconclusive are left out. Where a call stands in place of a potency, no number is given. Values without a mark were called inactive. Calls of active or inactive are those of the source. Calls follow the shape of the dose curve; as a rule, active = well fitted curve in the direction sought with a large enough effect; inconclusive = small, poorly fitted or top-dose-only effect, or another doubt; inactive = no such curve, though single readings can be large; an effect the other way counts as inactive or inconclusive.

How the values were obtained:
[1] = P-glycoprotein substrates identified in KB-8-5-11 adenocarcinoma cell line, qHTS therapeutic library screen (AID 1346987); also: nearly all actives have a fitted effect of over 65% in size
Method in brief: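 Steps: plate 500 KB-8-5-11 cells/well in DMEM + 10% FCS (colchicine removed); pin compounds in dose-response; incubate 72 h, 37 degree C, 5% CO2; add CellTiter-Glo, 5 min; read luminescence.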

[2] = Primary qHTS for inhibitors of nuclear receptor binding SET domain protein 2 (NSD2) in an isogenic RCH-ACV NSD2 p.E1099K mutant (9B) (AID 1645876); also: nearly all actives have a fitted effect of over 70% in size; also: potency is read from the fitted curve at half-maximal effect
[3] = Primary qHTS for inhibitors of nuclear receptor binding SET domain protein 2 (NSD2) in an RCH-ACV wild type WT cells (2C) (AID 1645877); also: nearly all actives have a fitted effect of over 70% in size; also: potency is read from the fitted curve at half-maximal effect
[4] = target: Glutathione peroxidase 1 (Homo sapiens) (UniProt P07203); assay: Primary qHTS Assay for Inhibitors of Recombinant Selenoprotein Glutathione Peroxidase 1 (GPX1) (AID 1845191); also: nearly all actives have a fitted effect of over 65% in size; also: potency is read from the fitted curve at half-maximal effect
Glutathione peroxidase 1 (Homo sapiens), sequence (P07203 whole entry, looked up): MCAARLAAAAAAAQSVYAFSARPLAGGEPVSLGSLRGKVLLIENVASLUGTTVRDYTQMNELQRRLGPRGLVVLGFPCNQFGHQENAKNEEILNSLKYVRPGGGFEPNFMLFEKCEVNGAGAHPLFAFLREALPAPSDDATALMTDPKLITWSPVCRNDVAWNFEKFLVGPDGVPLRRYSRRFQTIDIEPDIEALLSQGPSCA
Method in brief: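 10 nM GPX1 + cpd, 30 min RT; start w/ 1 mM GSH, 0.5 mM cumene hydroperoxide, 0.5 mM NADPH, 100 nM GR, 0.01% BSA; buffer 50 mM Tris-HCl pH 7.5, 2 mM EDTA, 150 mM NaCl; Fl 340/450, 0 & 15 min.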

Row | SMILES | Potency [1] | Potency [2] | Potency [3] | Potency [4]
1 | Cc1cc(-c2ccc(/C=C3\SC(=Nc4ccc(Cl)c(C(=O)O)c4)NC3=O)o2)c([N+](=O)[O-])cc1C | inactive | inactive | inactive | 20.2 µM (active)
2 | O=C(c1ccc(-c2ccc(Cl)cc2)o1)N(Cc1ccccn1)c1ccc(N2CCNCC2)cc1 | inactive | 13 µM (active) | 16.4 µM (active) | inactive
